From PubChem
In the library only some 12% were active in any assay of this set; here they are far more common.
Pf growth 48h: Primary qHTS for delayed death inhibitors of the malarial parasite plastid, 48 hour incubation; P. falciparum luciferase growth in erythrocytes, 48 h; Potency, µM (highest dose often 28.7 µM), actives largely listed as inhibitors; 5.9% of 310,000 active
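A one-generation exposure of luciferase-tagged malaria parasites in RPMI 1640/Albumax erythrocyte culture, 37 C and 5% CO2. Inhibition is inferred from decreased luminescence after adding detection reagent.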
SARS PLpro yeast: qHTS of Yeast-based Assay for SARS-CoV PLP; 0.19% of 330,000 active; S. cerevisiae expressing SARS-CoV PLpro, growth rescue; Potency, µM (series often up to 32.9 µM), most hits filed as activators; AID 485353, 2010; calls by dose curve; note: nearly all actives have a fitted effect of over 55% in size
Pf growth 96h: Primary qHTS for delayed death inhibitors of the malarial parasite plastid, 96 hour incubation; Potency, µM (highest dose often 28.7 µM), usual class: inhibitors; P. falciparum luciferase reporter growth, 96 h; 6.9% of 320,000 active
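Luminescence readout: decreased luciferase signal marks inhibited growth of reporter-expressing P. falciparum in infected red cells (2% hematocrit, 0.05% parasitemia final), exposed to compound two generations (96 h, 37 C, 5% CO2).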
Sm TGR inh: qHTS Assay for the Inhibitors of Schistosoma Mansoni Peroxiredoxins; Potency, µM (doses to about 114 µM), hits mostly inhibitors; Schistosoma mansoni thioredoxin glutathione reductase (TGR), Q962Y6; AID 485364, 2010; purified TGR, DTNB reduction, TNB absorbance 405 nm; 3% of 360,000 active; note: nearly all actives have a fitted effect of over 60% in size
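Kinetic colorimetric format: TGR-catalysed, NADPH-driven DTNB reduction monitored via TNB absorbance. Enzyme dispensed at 20 nM; compound exposure 15 min at room temperature before reaction start.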
Large screens that a line does not name were inactive. Unless noted, calls come from the whole dose curve; as a rule, active = well fitted curve in the direction sought with a large enough effect; inconclusive = small, poorly fitted or top-dose-only effect, or another doubt; inactive = no such curve, though single readings can be large; an effect the other way counts as inactive or inconclusive.

CC(c1ccccc1F)n1cc(C(=O)NCc2ccncc2)nn1 (centres undefined)	Pf growth 96h 0.522µM
COc1ccc(C(=O)NCC(O)COc2ccc(C(C)(C)C)cc2)cc1[N+](=O)[O-] (centres undefined)	Pf growth 96h 6.57µM
Cc1csc(=O)n1CCC(=O)OCC(=O)NNC(=O)c1ccc(Cl)cc1	Sm TGR inh 35.5µM
COc1ccc(Cn2c(=O)[nH]c3cc(C(=O)N4CCN(c5ccc(C(C)=O)cc5)CC4)ccc3c2=O)cc1	Pf growth 96h 12µM
CCOC(=O)C1CCN(C(=O)CN2C(=O)COc3ccc(C(C)(C)C)cc32)CC1	Pf growth 96h 10µM
COc1ccccc1OCCNC(=O)Cc1ccc(S(=O)(=O)N2CCOCC2)s1	Pf growth 48h inconclusive
CCN(C(=O)CCS(=O)(=O)c1cc2[nH]c(=O)c(=O)[nH]c2cc1C)c1ccccc1	none (no result: Pf growth 48h, SARS PLpro yeast, Pf growth 96h)
O=C(Nc1ccc(Br)cc1)c1cccc(-n2cnnn2)c1	Pf growth 96h inconclusive (no result: SARS PLpro yeast)
O=C(c1ccc(N2CCOCC2)c([N+](=O)[O-])c1)N1CCCC(C(F)(F)F)C1 (centres undefined)	none (no result: SARS PLpro yeast)
O=c1c2cc(F)ccc2sn1-c1ccccc1	Pf growth 48h 4.1µM, Pf growth 96h 5.2µM
Cc1cccc(NC(=S)NC2CC3CCCC(C2)N3Cc2ccccc2)c1C (centres undefined)	Pf growth 48h 5.9µM (no result: Sm TGR inh)
S=P(N1CC1)(N1CC1)N1CC1	none (no result: SARS PLpro yeast)
OCC1(Cc2ccccc2C(F)(F)F)CCN(Cc2ccccc2)CC1	Pf growth 48h 11.7µM, Pf growth 96h inconclusive
Cc1ccc(NC(=S)NC2CC3CCC(C2)N3Cc2ccco2)c(C)c1 (centres undefined)	Pf growth 96h inconclusive
COC(=O)CN1C(=O)[C@H]2[C@@H](c3ccc(C)o3)N3C(=O)CN(Cc4ccccn4)C(=O)[C@@]3(C)[C@H]2C1=O	Sm TGR inh 25µM
O=C(Nc1ccc(Br)cc1)Nn1cnnc1	none
O=C(NC1CC2CCCC(C1)N2C(=O)Nc1ccccc1Cl)C1CC1 (centres undefined)	none
O=C(Nc1ccccc1C(=O)NCc1ccco1)c1ccccc1	none
CCN(CC)C(=O)N[C@@H]1C[C@@H]2c3cccc4[nH]cc(c34)C[C@H]2N(C)C1	Pf growth 48h inconclusive (no result: SARS PLpro yeast, Sm TGR inh)
COCCCn1c(=O)c2ccccc2n(Cc2ccccc2C)c1=O	none
CCOc1ccc(C2c3[nH]c4ccccc4c3C[C@H]3C(=O)N(C4CC4)CC(=O)N23)cc1OC (some centres undefined)	Pf growth 96h inconclusive
CC(C)(C)NC(=O)C1CCN(C(=O)c2ccc(-c3ccccc3)cc2)CC1	Pf growth 48h 9.28µM (no result: Pf growth 96h)
C=CCc1cccc(C=Nc2cc(Br)ccc2O)c1O	Pf growth 48h inconclusive, Pf growth 96h 12µM
COc1cc(OC)c(NC(=O)Cc2ccc(OC)c(S(=O)(=O)N3CCOCC3)c2)cc1Cl	Pf growth 48h inconclusive, Pf growth 96h inconclusive
S=C(Nc1ccc(Cl)cc1)N(CCCN1CCOCC1)Cc1ccco1	none
COC(=O)c1ccc(CNCC(=O)Nc2ccc(C(=O)OC)cc2)cc1	Pf growth 48h inconclusive, Pf growth 96h 0.93µM
COc1ccc(Cl)cc1NC(=O)CN(C)CC(=O)Nc1cc(OC)c(OC)c(OC)c1	Pf growth 48h 15µM, Pf growth 96h inconclusive
Cc1ccc2c(c1)[C@@H]1CN(C)CC[C@@H]1N2S(=O)(=O)c1ccc(F)cc1	Pf growth 96h inconclusive, Sm TGR inh inconclusive
CC(=O)Nc1nc2c(ccc3ccccc32)s1	Pf growth 96h 10.4µM
O=C(CNC(=O)c1ccc([N+](=O)[O-])cc1)N/N=C\c1ccc(OC(=O)c2ccccc2)cc1	Pf growth 48h inconclusive (no result: Pf growth 96h)
Cc1ccccc1NC(=O)N1C2CCCC1CC(NC(=O)C1CC1)C2 (centres undefined)	Pf growth 96h 9.3µM
CCCN(CC(=O)Nc1ccc(F)c(F)c1F)C(=O)Cc1ccc(S(=O)(=O)N2CCOCC2)s1	Pf growth 48h 11.7µM, Pf growth 96h inconclusive
Cc1ccc(NC(=S)NC2CC3CCC(C2)N3Cc2ccco2)cc1C (centres undefined)	Pf growth 48h inconclusive, Pf growth 96h 12µM
O=C(COC(=O)/C=C/c1ccccc1)NNC(=O)c1ccc([N+](=O)[O-])cc1	none
COCc1cccc(C(=O)NC(c2ccccc2)c2ccccc2)c1	Pf growth 96h inconclusive
O=C(C1=C[C@H](c2ccc3c(c2)OCO3)C[C@H](OCCCCO)O1)N1CCOCC1	Sm TGR inh inconclusive
COc1ccc(Cl)cc1NC(=S)NCCc1ccc(S(N)(=O)=O)cc1	Pf growth 96h inconclusive, Sm TGR inh 2.8µM
COCCn1c(C)cc(C2=NNC(=Nc3ccccc3F)SC2)c1C	Pf growth 96h 3.7µM (no result: Pf growth 48h)
O=C1NC(=O)N(c2ccc(F)cc2)C(=O)/C1=C/c1ccsc1	none
CCOC(=O)CN1C(=O)COc2ccc(C(C)(C)C)cc21	Pf growth 96h 0.47µM
Cc1ccccc1OCC(=O)N/N=C/c1cccc(Oc2ccc([N+](=O)[O-])cc2[N+](=O)[O-])c1	Pf growth 96h 1.31µM
Cc1cc(C2=NNC(=NCCc3ccccc3)SC2)c(C)n1-c1c(C)n(C)n(-c2ccccc2)c1=O	Pf growth 48h 6.57µM, Pf growth 96h inconclusive
O=C(COc1ccccc1)Nc1nnc(-c2ccc(F)cc2)o1	Pf growth 96h 11.7µM
CC(C)CCNC(=O)Cn1c(=O)oc2cc(S(=O)(=O)N3CCc4ccccc43)ccc21	Pf growth 96h 12µM (no result: Pf growth 48h)
Cc1ccc(NC(=S)Nc2cccc(S(=O)(=O)Nc3c(C)n(C)n(-c4ccccc4)c3=O)c2)cc1	Sm TGR inh 50µM
CC(C)CCNC(=O)c1cc(S(=O)(=O)N2CCc3ccccc32)cn1C	Pf growth 96h 1.2µM
COc1cc(OC)c(NC(=O)Nc2nnc(N(C)C3CCCCC3)s2)cc1Cl	none (no result: Pf growth 48h, SARS PLpro yeast, Pf growth 96h)
Cc1[nH]c2ccccc2c(=O)c1C(=O)/C=C/c1ccccc1	Pf growth 48h inconclusive, Pf growth 96h inconclusive, Sm TGR inh 32µM
O=C(N/N=C/c1ccc(Cl)c([N+](=O)[O-])c1)c1ccc2nc[nH]c2c1	Pf growth 48h 3.29µM, Pf growth 96h inconclusive
CCCCc1nn2c(=O)cc(COC(=O)c3cccc(NC(=O)c4cccc(Cl)c4)c3)nc2s1	none (no result: Pf growth 48h, SARS PLpro yeast, Pf growth 96h)
COCCN=C1NN=C(c2cc(C)n(CC3CCCO3)c2C)CS1 (centres undefined)	Pf growth 48h inconclusive, Pf growth 96h 9.28µM
CCOC(=O)c1cnc2c(-c3ccc(Cl)cc3)c(C)nn2c1N	Pf growth 96h 9.28µM
CCOc1ccc(Nc2nc3cc(S(=O)(=O)N(CC)CC)ccc3o2)cc1	Pf growth 48h 10.4µM (no result: Pf growth 96h)
